We go through 40 compounds from PubChem BioAssay (Tox21).

Inconclusive results are not listed. The source made the active and inactive calls. The call rests on the fitted dose curve; in most records, active means well fitted cell-killing curve with a large enough effect in the repeat runs; inconclusive means weak or mixed curves; inactive means no such curve, though single readings can be large or run the other way.

This experiment can be described thus: qHTS assay to identify small molecule antagonists of the peroxisome proliferator-activated receptor delta (PPARd) signaling pathway - cell viability counter screen (AID 743213). Further: nearly all actives have a fitted effect of over 50% in size. The following applies: PPARd-bla HEK293H viability, CellTiter-Glo luminescence, 17 h; series mostly up to 62 µM. The text has this:
U.S. Tox21 Program National Center for Advancing Translational Sciences [NCATS] NIH Chemical Genomics Center [NCGC] U.S. Environmental Protection Agency [EPA] National Institutes of Environmental Health Sciences [NIEHS] National Toxicology Program [NTP] U.S. Food and Drug Administration [FDA] Tox21 Assay Overview: The peroxisome proliferator-activated receptors (PPARs) are lipid-activated transcription factors of the nuclear receptor superfamily with three distinct subtypes namely PPAR alpha, PPAR delta (PPARd) and PPAR gamma. All these subtypes heterodimerizes with Retinoid X receptor (RXR) and have different physiological functions. […] To identify the compounds that inhibit PPAR-delta signaling, GeneBLAzer PPAR delta UAS-bla HEK293H cell line (Invitrogen, Carlsbad, CA, USA) containing a beta-lactamase reporter gene under the control of an Upstream Activator Sequence (UAS) was used to screen the Tox21 compound library. The cytotoxicity of the Tox21 compound library against the PPARd-bla cell line was tested in parallel by measuring the cell viability using CellTiter-Glo assay (Promega, Madison, WI) in the same wells.
Tox21 Assay Protocol Summary: PPARd-bla cells were dispensed at 3000 cells/5uL/well in 1536-well black wall/clear bottom plates using a Multidrop Combi (Thermo Fisher Scientific, Waltham, MA) dispenser. After the assay plates were incubated at 37 C and 5% CO2 for 5 h, 23 nL of compounds dissolved in DMSO, positive controls or DMSO only was transferred to the assay plate by a Pintool station (Kalypsys, San Diego, CA), followed by addition of 1ul L165041 (300 nM, final concentration in the wells). The assay plates were incubated at 37 C for 17 h, and then 1 uL of LiveBLAzerTM B/G FRET substrate was added using a Bioraptr Flying Reagent Dispenser (FRD) workstation (Beckman Coulter, Indianapolis, IN, USA). The assay plates were incubated at room temperature for 2 h and fluorescence intensity was measured by an Envision plate reader (PerkinElmer, Shelton, CT). For cell viability readout that measures cytotoxicity, 3 ul/well of CellTiter-Glo reagent was added into the assay plates using a Bioraptr FRD. After 30 min incubation at room temperature, the luminescence intensity in the plates was measured using a ViewLux plate reader (PerkinElmer).
In general terms: qHTS replaces the single test concentration by a dilution series.
`CC(=O)c1ccccc1`: the compound was classed as inactive.

Turning to `CCCCCC1=CCCC1=O`, the call was inactive.

In the case of `C=C(C)C(=O)Nc1ccc(Cl)c(Cl)c1`, the call was inactive.

For the compound `CCOC(=O)NNc1nncc2ccccc12`, the result was inactive.

In the case of `O=C(O)c1cc(=O)c2c(OCC(O)COc3cccc4oc(C(=O)O)cc(=O)c34)cccc2o1`, the compound was classed as inactive.

For the compound `CCc1cccc(C)c1N`, the compound was classed as inactive.

For the compound `O=C(Oc1ccccc1)c1ccccc1`, the compound was called inactive.

Regarding `CCCCC(CC)COC(=O)CCCCC(=O)OCC(CC)CCCC` (stereo not given), the compound was classed as inactive.

Consider `CCCCC(CC)COC(=O)C(C#N)=C(c1ccccc1)c1ccccc1` (stereo not given), for which the call was inactive.

With `CN(C)CCC(c1ccc(Cl)cc1)c1ccccn1` (stereo not given), the compound was called inactive.

In the case of `C/C=C1/CC2C=CC1C2` (stereo not given), the compound was called inactive.

As for `c1ccc2scnc2c1`, the outcome was inactive.

As to `CC1=C(C)S(=O)(=O)CCS1(=O)=O`, the compound was classed as inactive.

As to `Oc1cccc2ccccc12`, the result was inactive.

As for `CCCCCC(N)=O`, the call was inactive.

`O=C(O)c1ccc(C(=O)O)cc1`: the outcome was inactive.

Take `CCCCCC/C(C=O)=C\c1ccccc1`: the outcome was inactive.

Regarding `Cc1cnc(C(=O)NCCc2ccc(S(=O)(=O)NC(=O)NC3CCCCC3)cc2)cn1`, the call was inactive.

Turning to `CC(C)c1ccc(S(=O)(=O)O)cc1`, the outcome was inactive.

Consider `C#C[C@]1(O)CC[C@H]2[C@@H]3CCC4=CC(=O)CC[C@@H]4[C@H]3CC[C@@]21C`, for which the call was inactive.

As for `O=C(O)c1ccc2c(c1)C(=O)OC2=O`, the compound was called inactive.

Take `COc1ccc2cc([C@H](C)C(=O)O)ccc2c1`: the outcome was inactive.

As for `FC(F)(F)c1ccc(Cl)c(Cl)c1`, the result was inactive.

For `CC(=O)Nc1ccccc1`, the compound was classed as inactive.

As to `CCCCCCCCCCCCc1ccccc1`, the outcome was inactive.

In the case of `CC(=O)CC(=O)Nc1ccccc1`, the result was inactive.

Turning to `O=C(O)CCCC[C@@H]1SC[C@@H]2NC(=O)N[C@@H]21`, the outcome was inactive.

For `COc1ccc(NC(C)=O)cc1N`, the outcome was inactive.

Consider `Nc1ccccc1[N+](=O)[O-]`, for which the call was inactive.

For `Cc1occc(=O)c1O`, the compound was called inactive.

In the case of `CCN(CC)c1ccc(C(=O)c2ccccc2C(=O)O)c(O)c1`, the result was inactive.

Consider `Cc1ccc(S(N)(=O)=O)cc1`, for which the compound was called inactive.

On to `CC(C)(C)[C@@H](O)[C@@H](Cc1ccc(Cl)cc1)n1cncn1`, for which the call was inactive.

For `C=C(C)C(=O)OCCOCCOCCOC(=O)C(=C)C`, the compound was called inactive.

With `OCCOCCOCCO`, the outcome was inactive.

For `Cc1cccnc1`, the outcome was inactive.

With `CCc1ccc(CCOc2ccc(CC3SC(=O)NC3=O)cc2)nc1` (stereo not given), the compound was classed as inactive.

As for `O=C(O)[C@H](O)[C@@H](O)[C@H](O)[C@H](O)CO`, the compound was classed as inactive.

In the case of `CCC(O)OCCCOC` (stereo not given), the outcome was inactive.

`C=CCOC(=O)c1ccccc1C(=O)OCC=C`: the result was inactive.
